Consider twelve compounds from PubChem BioAssay (NCATS).

SMILES strings stand for the structures. Values without a mark were called inactive. Inconclusive results are not listed. Calls of active or inactive are those of the source. Calls come from the whole dose curve; as a rule, active = well fitted curve in the direction sought with a large enough effect; inconclusive = small, poorly fitted or top-dose-only effect, or another doubt; inactive = no such curve, though single readings can be large; an effect the other way counts as inactive or inconclusive.

In assay [1] the test system is Zika virus NS2B-NS3 protease (unlinked complex). The experiment in a line: Primary screen GU Rhodamine qHTS for Zika virus inhibitors: Unlinked NS2B-NS3 protease assay (AID 1347159). Note: % is set by controls: 0 for no effect and ±100 for the full control effect; nearly all actives have a fitted effect of over 60% in size. The gist of the method: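 Enzyme 25 nM in Tris-HCl pH 8.0 + 0.01% Tween 20; compounds up to 114 microM, 15 min RT dark; + Rhod110 substrate 1.5 microM; read t0 and 15 min; delta fluorescence → % inhibition → 4-parameter Hill fit.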
A general note: qHTS replaces the single test concentration by a dilution series.

Assay [2] deals with Zika virus NS2B-NS3 protease (linked construct). Briefly: Primary screen NINDS Rhodamine qHTS for Zika virus inhibitors (AID 1347160). For activity change, negative = inhibition: % is set by controls: 0 for no effect and ±100 for the full control effect. Note: nearly all actives have a fitted effect of over 55% in size. The gist of the method:
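Enzyme (25 nM, linked NS2B-NS3) was preincubated 15 min with compound in 10 mM Tris-HCl pH 8.0, 0.01% Tween 20. Rhodamine110 substrate (1.5 microM) was then added and fluorescence read at start and after 15 min.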

Assay [3] deals with Calcium and integrin-binding protein 1 (Homo sapiens) (UniProt Q99828). Briefly: Primary qHTS for Identification of Calcium Integrin Binding Protein 1 (CIB1) Competitor (AID 1508620).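 Note: GST tagged CIB1 binding a fluorescein labelled alphaIIb integrin peptide tracer; top concentration of the series differs between compounds; % is set by controls: 0 for no effect and ±100 for the full control effect.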 The gist of the method: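 Fluorescence polarization competition: CIB1-GST (1 uM final) preincubated with compound 15 min at room temperature, then FITC-labeled alphaIIb peptide (100 nM final) added for another 15 min. Polarization read at Ex 480/Em 540.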
Sequence of Calcium and integrin-binding protein 1 (Homo sapiens) (Q99828 whole entry, looked up): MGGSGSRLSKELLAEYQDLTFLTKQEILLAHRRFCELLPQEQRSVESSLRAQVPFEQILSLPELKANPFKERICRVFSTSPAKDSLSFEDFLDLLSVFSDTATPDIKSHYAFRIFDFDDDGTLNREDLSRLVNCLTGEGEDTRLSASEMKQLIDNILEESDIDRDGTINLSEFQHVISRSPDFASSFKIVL

The nature of assay [4]: Primary qHTS for inhibitors of nuclear receptor binding SET domain protein 2 (NSD2) in an isogenic RCH-ACV NSD2 p.E1099K mutant (9B) (AID 1645876). Note: nearly all actives have a fitted effect of over 70% in size. Note: potency is the fitted concentration of half-maximal effect.
In assay [5] the target is Glutathione peroxidase 1 (Homo sapiens) (UniProt P07203). The experiment in a line: Primary qHTS Assay for Inhibitors of Recombinant Selenoprotein Glutathione Peroxidase 1 (GPX1) (AID 1845191). Note: nearly all actives have a fitted effect of over 65% in size. The gist of the method:
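GPX1 10 nM, GR 100 nM, GSH 1 mM, NADPH 0.5 mM, CHP 0.5 mM (final). 30-min cpd preincubation, RT. Ex340/Em450 read t=0, t=15 min.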

In assay [6] the target is Phospholipid hydroperoxide glutathione peroxidase GPX4 (Homo sapiens) (UniProt P36969). Briefly: Primary qHTS Assay for Inhibitors of Recombinant Selenoprotein Glutathione Peroxidase 4 (GPX4) (AID 1845192). Note: nearly all actives have a fitted effect of over 65% in size. The gist of the method:
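qHTS, GR-coupled: GPX4 200 nM + cpd 30 min RT → GSH 1 mM, NADPH 0.5 mM, GR 100 nM → CHP 0.5 mM start; fluor 340/450 at t0 and t15 min; no-enzyme wells as control.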

The target in assay [7] is Luciferin 4-monooxygenase (Photinus pyralis) (UniProt P08659). Briefly: Primary firefly luciferase (FLuc) qHTS assay for identification of artifact compounds. (AID 1845220).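 For activity change, negative = inhibition: plate controls were DMSO vehicle for no effect and no enzyme for full effect.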 Note: nearly all actives have a fitted effect of over 60% in size. As to conditions: outcome: dose series up to 54.1 µM unless noted. The method in brief:
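In this counter-screen for luciferase artifacts, test compounds met substrate (10 uM each luciferin and ATP) before 10 nM enzyme started the reaction. Light output was measured 5 min later.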

A short description of assay [8]: Primary fluorescence-based thiol-reactive (MSTI) qHTS assay for identification of artifact compounds. (AID 1845221).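 Note: thiol-reactive compounds lower the probe fluorescence signal; nearly all actives have a fitted effect of over 65% in size.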 The gist of the method: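 qHTS titration of compound; 4 uM MSTI, PBS pH 7.4, 2% DMSO; 1 h RT, dark; fluorescence 525/598 nm; normalized to Acetyl-MSTI and MSTI; 4-parameter Hill fit.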
Assay [9] concerns Nanoluciferase (engineered Oplophorus gracilirostris luciferase). Briefly: Primary Nanoluciferase (NLuc) qHTS assay for identification of artifact compounds. (AID 1845222).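 Note: NLuc secreted into diluted conditioned medium of S16 cells.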 The gist of the method: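 Using secreted nanoluciferase in S16 culture medium (0.22 um filtered, 1:55 dilution), compounds were preincubated 15 min at RT. Signal was generated with Nano-Glo reagent (1:100) over 5 min.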

The test system of a further assay is HaCat. Briefly: Cytotoxic Profiling of Annotated Libraries Using Quantitative High-Throughput Screening (AID 1296008). For max response: % is set by controls: 0 for no effect and ±100 for the full control effect. Note: nearly all actives have a fitted effect of over 60% in size. Note: potency is the fitted concentration of half-maximal effect. The note with it: Five cell lines viability, CellTiter-Glo ATP luminescence, 48-72 h; max response: active compounds read low. The method in brief: (§1)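 Compounds were pin-transferred onto cells and incubated 48 or 72 hr at 37 degree Celsius, 95% humidity. CellTiter-Glo was added, plates sat 10 min at room temperature, then ATP-coupled luminescence was imaged as the viability read-out.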
A general note: In ATP-based viability assays light output follows the ATP content of the culture.

A further assay relates to KB-3-1. The description is as above. As to conditions: Five cell lines viability, CellTiter-Glo ATP luminescence, 48-72 h; max response: active compounds read low. The method in brief: as §1
The test system of a further assay is CASKI. Briefly: Primary qHTS to identify gynecologic anti-cancer compounds using libraries of approved drugs and bioactive compounds (AID 1345084). For activity change, negative = cytotoxicity: % is set by controls: 0 for no effect and ±100 for the full control effect. Note: nearly all actives have a fitted effect of over 55% in size. Note: potency is the fitted concentration of half-maximal effect. As to conditions: Gynecologic cancer cell panel viability, ATPlite luminescence, 48 h; series mostly up to 57.5 µM. The gist of the method:
(§2)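 Cells, 1,000 per well, were allowed to settle for 16 h at 37 C before compound addition. Five concentrations were tested for 48 h, and viability was read by ATPlite luminescence after 15 min at room temperature.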

For a further assay, the system named is JEG-3. The assay is described as above. As to conditions: Gynecologic cancer cell panel viability, ATPlite luminescence, 48 h; series mostly up to 57.5 µM. The gist of the method: as §2
The next assay concerns OV90. The description is as above. As to conditions: Gynecologic cancer cell panel viability, ATPlite luminescence, 48 h; series mostly up to 57.5 µM. The method in brief: as §2
The test system of the next assay is Tov-21-G. Described as above. As to conditions: Gynecologic cancer cell panel viability, ATPlite luminescence, 48 h; series mostly up to 57.5 µM. The method in brief:
as §2

Assay [10] can be described thus: P-glycoprotein substrates identified in KB-8-5-11 adenocarcinoma cell line, qHTS therapeutic library screen (AID 1346987). Note: nearly all actives have a fitted effect of over 65% in size. Note: potency is the fitted concentration of half-maximal effect. The gist of the method: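 Compounds are pinned in dose-response onto KB-8-5-11 cells (500 cells/well, colchicine-free medium) and left 72 h at 37 degree C. CellTiter-Glo luminescence then yields AC50 values.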
Assay [11] in a line: Primary qHTS for inhibitors of nuclear receptor binding SET domain protein 2 (NSD2) in an RCH-ACV wild type WT cells (2C) (AID 1645877). Note: nearly all actives have a fitted effect of over 70% in size. Note: potency is the fitted concentration of half-maximal effect.

Sequence of Phospholipid hydroperoxide glutathione peroxidase GPX4 (Homo sapiens) (P36969 whole entry, looked up): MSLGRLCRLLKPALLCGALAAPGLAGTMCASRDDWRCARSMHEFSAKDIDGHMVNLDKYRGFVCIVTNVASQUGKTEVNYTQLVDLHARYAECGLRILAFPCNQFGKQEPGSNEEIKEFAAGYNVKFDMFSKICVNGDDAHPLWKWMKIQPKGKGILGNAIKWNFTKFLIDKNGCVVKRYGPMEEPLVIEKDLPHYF
Sequence of Glutathione peroxidase 1 (Homo sapiens) (P07203 whole entry, looked up): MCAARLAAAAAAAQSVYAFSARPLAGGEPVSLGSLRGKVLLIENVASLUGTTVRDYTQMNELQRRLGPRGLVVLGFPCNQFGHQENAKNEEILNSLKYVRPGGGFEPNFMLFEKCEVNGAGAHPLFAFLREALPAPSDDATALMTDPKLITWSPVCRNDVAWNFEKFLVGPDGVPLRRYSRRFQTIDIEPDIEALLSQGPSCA

As to `CCC1(O)CCC2C3CCC4=CC(=O)CCC4C3CCC21CC` (configuration not stated), the Potency result in [1], in [2], in assay [3], in assay [5], in assay [6] and in assay [8] was “inactive” in each case. The Potency entry (in [9]; in the assay with CASKI; in the assay with JEG-3; in the assay on OV90; in the assay on Tov-21-G) was “inactive” in each case. The Potency in [4] is 20.5 µM (active). The outcome (in [7]; in the assay on HaCat) was inactive. Besides, in the assay with KB-3-1, the max response was -10.9%.
Turning to `CC(C)C(=O)O[C@H]1[C@@H]2[C@H](C)C(=O)O[C@@H]2C[C@@H](C)[C@@H]2C=CC(=O)[C@]21C`, the Potency in assay [10] was 16.1 µM (active); in assay [4], 3.58 µM (active); in [11], 2.84 µM (active); in the assay on JEG-3, 10 µM (active); with Tov-21-G, 10 µM (active). Further, the Potency entry in assay [1], in assay [2], in assay [3], in [5], in assay [6] and in assay [8] was “inactive” in each case. For the same compound, the Potency result in [9] is “inactive”.
For `COc1ccc(C23CCC(=O)C=C2N(C)CC3)cc1OC` (configuration not stated), the Potency entry in assay [10], in assay [1], in [2], in [3], in [4] and in assay [11] was “inactive” throughout. Further, the Potency entry (in assay [5]; in assay [6]; in [8]; in assay [9]; in the assay on OV90; in the assay with Tov-21-G) was “inactive” in each case. In addition, the result in [7] was inactive. Moreover, the max response in the assay on KB-3-1 was -13%.
As for `Cc1sc2c(c1C)C(c1ccc(Cl)cc1)=NC(CC(=O)OC(C)(C)C)c1nnc(C)n1-2` (configuration not stated), the values for the Potency in [10], in assay [4] and in assay [11] were 1.16 µM (active), 0.183 µM (active) and 0.129 µM (active), respectively. The Potency entry (in assay [2]; in assay [3]; in assay [6]; in [8]; in assay [9]; in the assay on JEG-3) was “inactive” each time. The Potency result in the assay on OV90 was “inactive”.
For `C/C=C(/C)C(=O)O[C@H]1[C@@H]2[C@H](C)C(=O)O[C@@H]2C[C@@H](C)[C@@H]2C=CC(=O)[C@]21C`, the Potency result in assay [1], in assay [2], in [3], in [5], in assay [6] and in [8] was “inactive” each time. In addition, the Potency result (in assay [9]; with JEG-3; in the assay with Tov-21-G) was “inactive” each time. Further, the Potency in assay [4] is 12.7 µM (active). Further, the outcome in assay [7] was inactive. Further, the max response with HaCat was -11.7%.
With `COc1cccc(NCC(F)Cn2c3ccc(Br)cc3c3cc(Br)ccc32)c1` (configuration not stated), the Potency result in assay [1], in assay [2], in [3], in [5], in [6] and in [8] was “inactive” throughout. The Potency entry (in [9]; with OV90) was “inactive” each time. The Potency is 20.5 µM (active) in assay [11], 8.2 µM (active) in the assay on HaCat and 7.94 µM (active) in the assay with CASKI. In addition, in [7], the call was inactive.
For the compound `CC(=O)OC[C@]12C[C@H](OC(C)=O)C(C)=C[C@H]1O[C@@H]1[C@H](O)[C@@H](O)[C@@]2(C)[C@]12CO2`, the Potency is 0.904 µM (active) in assay [10]; 0.101 µM (active) in [4]; 0.0898 µM (active) in assay [11]; 1.28 µM (active) with HaCat; 0.18 µM (active) in the assay on KB-3-1; 1.41 µM (active) in the assay on CASKI. In addition, the Potency is 5.62 µM (active) in the assay on JEG-3 and 3.16 µM (active) in the assay on OV90. Besides, the Potency result in [1], in assay [2], in assay [3], in assay [5], in [6] and in assay [8] was “inactive” in each case. In addition, the Potency result in [9] is “inactive”.
As to `CN(CC[C@H](N)CC(=O)N[C@H]1C=C[C@@H](n2ccc(N)nc2=O)O[C@@H]1C(=O)O)C(=N)N`, the results for the activity change, negative = inhibition in assay [1] and in [2] were 11.2% [at 19.1 µM] and 10.8% [at 10.7 µM], respectively. Moreover, the Potency result in assay [3] was “inactive”. Moreover, the activity change, negative = viability loss in assay [4] is -2.6% [at 9.23 µM]. For the same compound, the activity change, negative = cell killing in [11] was 0.799% [at 9.23 µM]. Further, the activity, negative = inhibition was -3.97% [at 9.52 µM] in assay [5] and 0% [at 11.6 µM] in assay [9]. Besides, the values for the outcome in assay [6] and in assay [7] were “inactive [at 9.73 µM]” and “inactive [at 11.6 µM]”, respectively. The activity change, negative = thiol reactive in assay [8] is -6.62% [at 11.5 µM]. Moreover, the compound was called inactive in the assay on HaCat. The activity change, negative = cytotoxicity in the assay with CASKI was 4.22% [at 11.6 µM]; in the assay with JEG-3 it was 12.8% [at 11.6 µM]; in the assay with OV90, -7.37% [at 11.6 µM]; with Tov-21-G it was 2.99% [at 11.6 µM].
Regarding `CCCCCn1cc(C(=O)C2C(C)(C)C2(C)C)c2ccccc21`, the Potency result in assay [10], in assay [2], in assay [3], in assay [4], in assay [11] and in [5] was “inactive” in each case. Moreover, the Potency entry (in assay [6]; in assay [8]; in assay [9]; with CASKI; in the assay with JEG-3; in the assay with OV90) was “inactive” each time. Moreover, the Potency entry with Tov-21-G is “inactive”. Also, the result (in [7]; in the assay on HaCat) was inactive.
Regarding `Cc1ccc(-n2nccn2)c(C(=O)N2CCN(c3nc4cc(Cl)ccc4o3)CCC2C)c1` (configuration not stated), the Potency entry (in assay [1]; in [2]; in assay [6]; in assay [8]; in [9]; in the assay on CASKI) was “inactive” throughout. In addition, the Potency entry in the assay with JEG-3, with OV90 and with Tov-21-G was “inactive” throughout. Also, the Potency in assay [4] is 16.3 µM (active). Moreover, in the assay with HaCat, the call was inactive.
Turning to `COC[C@]12CN(C)C3C4[C@H](OC)[C@H]1C3(C(OC)C[C@H]2O)[C@H]1C[C@@]2(O)[C@H](OC(=O)c3ccccc3)[C@@H]1[C@]4(O)[C@@H](O)[C@@H]2OC` (some centres not stated), the Potency result in assay [10], in [1], in [2], in assay [3], in assay [4] and in assay [11] was “inactive” throughout. Besides, the Potency entry in assay [5], in [6], in [8] and in assay [9] was “inactive” in each case. In [7], the compound was classed as inactive. The max response in the assay on HaCat was -14.8%; in the assay with KB-3-1 it was -0.453%.
In the case of `C[C@]12CC[C@H](O[C@@H]3O[C@H](CO)[C@@H](O)[C@H](O)[C@H]3O)CC1CC[C@@H]1C2CC[C@]2(C)[C@@H](C3=CC(=O)OC3)CC[C@]12O` (some centres not stated), the Potency is 6.32 µM (active) in assay [10], 2.52 µM (active) in assay [4], 3.17 µM (active) in [11] and 5.01 µM (active) with Tov-21-G. Besides, the Potency result in assay [1], in assay [2], in assay [3], in assay [5], in [6] and in [8] was “inactive” each time. The Potency entry (in assay [9]; in the assay on OV90) was “inactive” throughout. The outcome in assay [7] is “inactive [at 25.7 µM]”.
